High-throughput results: PubChem, several laboratories
CYP2C9 activ = human CYP2C9 activators, primary screen, biochemical, luminescence; Cytochrome P450 2C9 (Homo sapiens), P11712; recombinant CYP2C9, luciferin-H conversion; active compounds read high; factor 1 = untreated enzyme, 0 = blocked; activation factor at 5 µM; 1.4% of 96,000 active;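 active = activation factor of 2 or more for CYP2C9 at a 5 µM dose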;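 also: 0 = sulfaphenazole-blocked wells and 1 = vehicle-only wells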
Target sequence (P11712 whole entry, looked up): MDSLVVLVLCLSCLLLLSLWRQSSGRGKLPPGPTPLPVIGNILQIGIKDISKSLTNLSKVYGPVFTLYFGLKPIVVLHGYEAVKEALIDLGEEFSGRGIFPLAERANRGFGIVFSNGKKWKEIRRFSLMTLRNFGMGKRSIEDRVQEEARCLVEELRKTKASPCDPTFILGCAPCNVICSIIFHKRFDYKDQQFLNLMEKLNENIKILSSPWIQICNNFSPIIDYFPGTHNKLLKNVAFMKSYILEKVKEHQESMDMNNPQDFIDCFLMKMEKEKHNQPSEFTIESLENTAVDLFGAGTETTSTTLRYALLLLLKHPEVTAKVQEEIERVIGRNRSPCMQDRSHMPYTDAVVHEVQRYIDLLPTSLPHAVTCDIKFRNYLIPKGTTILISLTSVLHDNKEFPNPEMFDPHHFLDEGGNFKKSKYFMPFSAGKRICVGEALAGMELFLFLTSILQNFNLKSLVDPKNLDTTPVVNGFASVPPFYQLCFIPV
PostGolgi ctrl = growth inhibition of yeast control strain, primary screen, counter-screen for post-Golgi transport modulator project; 5% of 98,000 active; efflux-deficient yeast background strain, growth absorbance A615, 16 h; inhibition, % at 10 µM
CYP2C19 activ = human CYP2C19 activators, primary screen, biochemical, luminescence. recombinant CYP2C19, luciferin-H EGE luminescence; active compounds read high; 0 = fully inhibited enzyme, 1 = untreated enzyme. AID 1025, 2008. Cytochrome P450 2C19 (Homo sapiens), P33261. activation factor at 5 µM. 96,000 tested, under 10 active;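 active = activation factor of at least 2 at 5 µM in the primary screen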;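 also: 0 = wells with 2.5 mM tranylcypromine and 1 = vehicle-only wells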
CYP2C19 inhib = blockers of cytochrome P450 2C19 activity – biochemical, luminescence, ADME assay, primary screen. P33261. CYP2C19 Supersomes, luciferin-H EGE luminescence, 30 min. inhibition, % at 5 µM. 21% of 96,000 active. AID 778, 2007;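 active = CYP2C19 inhibition above a set limit at 5 µM in the primary screen, cut at about 50% in these data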;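 also: plate controls were negative control wells for no effect and 2.5 mM tranylcypromine positive control for full effect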
PostGolgi yeast = phenotypic screen on post-Golgi transport, primary screen. post-Golgi transport phenotypic cell assay. inhibition, % at 10 µM. 0.9% of 98,000 active. AID 739, 2007;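 also: yeast cells grown in 1536-well plates; yeast grown about 18 h at 30C before absorbance read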
CYP2C9 inhib = blockers of cytochrome P450 2C9 activity – biochemical, luminescence, ADME assay, primary screen. 20% of 96,000 active. P11712. CYP2C9 Supersomes, luciferin-H conversion. inhibition, % at 5 µM;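 active = blocking of liver enzyme CYP2C9 beyond about 50% at 5 µM, limit read from the data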
Numbers without * were called inactive; . = no result given. In the library only some 32% were active in any assay of this set; here they are far more common. Rule as the data show it, unless noted: active = inhibition above about 30%; inactive = the rest.

SMILES	CYP2C9 activ	PostGolgi ctrl	CYP2C19 activ	CYP2C19 inhib	PostGolgi yeast	CYP2C9 inhib
CCCCc1c(O)nc(N2CCN(Cc3ccccc3)CC2)[nH]c1=O	0.9	10.8	1.1	-8.2	1.4	11.9
CCN(CC)CC(=O)Nc1ccc(C)cc1Br	0.4	0.6	0.5	49.9	-2.1	61.5*
CCOc1ccccc1N(CC(=O)O)S(=O)(=O)c1ccc(C)cc1	0.9	17.2	1.1	-13.0	10.8	7.1
O=C(C1CCCN(c2nnc(-n3cccc3)s2)C1)N1CCN(c2ccccc2)CC1 (stereo unspecified)	0.5	41.1*	0.3	67.9*	-1.5	48.6
CCOC(=O)c1nnn(-c2nonc2N)c1CN1CCc2ccccc2C1	0.4	21.9	0.9	7.7	1.4	58.0*
COc1cccc(-c2csc(N3CCN(C(=S)Nc4cccc(Cl)c4)CC3)n2)c1	0.6	2.2	0.6	35.4	-5.6	40.9
COC(=O)c1sc2nc[nH]c(=O)c2c1C	1	-6.9	1	2.8	11.1	1.1
CN1CCN(Cc2nc3c(c(=O)n(C)c(=O)n3C)n2CCCc2ccccc2)CC1	0.9	1.4	1	4.8	1.9	11.1
COc1ccc(N(C(C)=O)S(=O)(=O)c2cc(OC)ccc2OC)cc1	0.5	5.2	0.7	27.9	-0.5	50.5*
CCOc1cc(S(=O)(=O)N(CC)CC)c(OCC)cc1-n1cnnn1	0.7	-0.4	0.9	11.2	27.7	30.4
Clc1ccc(OCc2nc(-c3ccccn3)no2)c(Br)c1	1	31.4*	0.9	8.8	-0.7	-1.4
Cc1cc(C)c2c(=O)[nH]c(=O)n(Cc3ccccc3)c2n1	0.9	43.4*	1	-4.2	7.7	5.2
CCn1cc(SCC(=O)Nc2cc(C)on2)c2ccccc21	0.9	-3.0	0.4	55.1*	21.5	14.4
Cc1cc2nc3c(nc2cc1C)C1(C(=O)N(C)C)CCC3(C)C1(C)C (stereo unspecified)	1	9.2	0.9	6.4	-2.0	3.5
O=S(=O)(CCc1ccccc1)/N=C/c1cccs1	1.2	.	1.1	-9.0	.	-20.7
CCOc1ccc(S(=O)(=O)NCCSCc2ccco2)cc1	1	5.4	0.6	42.2	1.3	-2.9
O=C(COC(=O)c1ccccn1)NC12CC3CC(CC(C3)C1)C2	0.8	5.6	0.2	79.7*	0.6	22.0
COC(=O)c1c(NC(=O)c2c(C)noc2C)sc2c1CCCCCC2	0.8	7.9	1	0.0	-5.6	16.7
CCn1cc(SCC(N)=O)c2ccccc21	1.7	7.0	1.2	-18.5	-18.1	-68.8
O=C(c1ccco1)N1CCN(c2ncnc3scc(-c4ccccc4)c23)CC1	0.6	10.2	0.9	7.5	13.1	38.0
O=S1(=O)C=C(Oc2ccc3ccccc3c2)c2ccccc21	0.7	34.0*	0.5	48.9	-7.2	34.4
FC(F)Sc1ccc(NC(=S)NCC2CCCCC2)cc1	1.3	38.2*	0	95.9*	36.4*	-27.8
Cc1nn(C)c(C)c1/C=N/NC(=O)c1csc2ccccc12	0.9	-2.2	0.9	7.6	-7.6	8.9
COc1ccc2c(C(=O)CN(C)C3CCCCC3)c[nH]c2c1	.	-1.1	.	.	5.2	.
Cc1ccc(C2C=C(c3ccccc3OC(F)F)Nc3ncnn32)cc1 (stereo unspecified)	0.3	21.7	0.6	35.8	0.5	66.3*
SMILES	CYP2C9 activ	PostGolgi ctrl	CYP2C19 activ	CYP2C19 inhib	PostGolgi yeast	CYP2C9 inhib
CCN(C(=O)COc1ncnc2scc(-c3ccc(F)cc3)c12)C1CCS(=O)(=O)C1 (stereo unspecified)	1	-1.2	0.8	20.7	-0.9	2.0
CC1Cc2ccccc2N1C(=O)CSc1nnnn1Cc1ccccc1 (stereo unspecified)	0.2	11.7	0.1	90.3*	-2.5	83.8*
Cc1c(NC(=O)C2CCN(S(=O)(=O)c3ccc(Cl)cc3)CC2)c(=O)n(-c2ccccc2)n1C	0.7	11.1	1.1	-6.9	1.4	26.2
CCOC(=O)N1CCN(C(=O)CN(c2ccc3c(c2)OCO3)S(C)(=O)=O)CC1	1.1	-7.2	0.6	38.0	-8.3	-10.2
CCCOC(=O)CSc1nnc(-c2ccccc2Cl)o1	1.1	-0.9	0.3	67.3*	-4.2	-7.0
FC(F)Sc1ccc(NC(=S)NC2CCCCC2)cc1	2.4*	8.0	0.2	75.3*	-5.1	-143.1
CCCCN(CCCC)S(=O)(=O)c1ccc2[nH]c(=O)[nH]c2c1	0.5	-1.4	0.9	13.0	3.3	47.6
COc1cc2c(cc1NC(=O)C(C)OC(=O)C1CC(=O)N(Cc3ccco3)C1)oc1ccccc12 (stereo unspecified)	0.5	23.0	0.9	11.4	-2.6	49.1
COC(=O)c1ccc(NC2CC(=O)N(c3ccccc3C)C2=O)cc1 (stereo unspecified)	0.8	-1.3	0.4	60.1*	-4.2	20.4
CCn1ncc(/C=C/C(=O)Nc2c(C)nn(Cc3ccc(Cl)cc3Cl)c2C)c1C	0.8	0.6	1.1	-8.1	-4.2	16.1
Cc1ccccc1OCC(=O)Nc1ccc2c(c1)OCO2	0.7	-3.0	0.3	66.3*	-4.5	29.8
CCOC(=O)C1CCN(c2nnc(N3CCCC3=O)s2)CC1	1.2	22.3	1.1	-12.6	6.3	-15.3
O=CN1Cc2[nH]c3ccccc3c2N(c2ccc(Cl)cc2)C1=O	0.9	4.9	0.6	44.3	4.5	11.9
CCCC(=O)Nc1nc(C)c(-c2csc(Nc3cc(OC)ccc3OC)n2)s1	0.2	15.8	0.8	20.0	3.1	77.8*
O=C(CN1CCN(c2ccc(F)cc2)CC1)N1CCOCC1	0.8	16.7	0.7	28.5	-0.3	17.2
Cc1cc(C)c(C#N)c(SC(F)F)n1	1.2	8.6	1	-3.6	-2.0	-23.4
Cc1ccccc1NC(=O)CSC1=C(C#N)C(c2ccsc2)CC(=O)N1 (stereo unspecified)	1.4	0.7	0.7	27.4	5.6	-44.8
N#CC1=C(SCC(=O)c2ccc(Br)cc2)NC2=C(C(=O)CCC2)C1c1ccco1 (stereo unspecified)	0	15.4	0	99.2*	13.7	98.8*
O=C1c2cc(S(=O)(=O)NCCCO)ccc2-c2ccc(S(=O)(=O)NCCCO)cc21	0.4	-8.6	1	3.6	3.3	58.2*
CCN1c2ccccc2-c2nc3ccccc3n2C1c1ccco1 (stereo unspecified)	0.4	26.3	0.7	28.1	-1.9	58.6*
